A number with no mark means an inactive call.
These compounds were tested on HCC1569 (assay: H1.0 immunofluorescence intensity relative to DMSO (% of DMSO); higher = stronger H1.0 induction, active = 140 or more). Settings: concentration: 10 µM; 24 h.
Method in brief: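 H1.0 nuclear intensity or cell number is expressed as percent of the plate control, with the median of replicates taken. HCC1569 and TDF cells were treated with compounds at 10 µM for 24 h at 37 °C, in triplicate, then fixed and immunostained for H1.0 with DAPI as a nuclear stain. HCC1569 values were smoothed to correct for positional effects.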
Work on `CCCN(CCC)C1CCc2c(F)ccc(O)c2C1.Cl` (stereo not drawn) [R(+)-UH-301 hydrochloride] yielded an H1.0 immunofluorescence intensity of 101. `CCC1=CC2CN3CCc4c([nH]c5ccccc45)C(C(=O)OC)(C2)C13` (stereo not given) [Catharanthine] showed an H1.0 immunofluorescence intensity of 92.1. In the case of `CCCN1CCc2cccc3c2C1Cc1ccc(O)c(O)c1-3.Cl` (stereo not drawn) [R(-)-Propylnorapomorphine hydrochloride], the H1.0 immunofluorescence intensity is reported as 105. For `Br.Br.CN(C)CCN(C)CCc1ccc(Cl)c(Cl)c1`, the H1.0 immunofluorescence intensity was 110. With `CC1(C(=O)O)C2CCC(O2)C1(C)C(=O)O` (stereo not given) [Cantharidic Acid] the H1.0 immunofluorescence intensity was 180 (active). `O=c1[nH]c2ccccc2n1CCCN1CCC(n2c(=O)[nH]c3cc(Cl)ccc32)CC1` [Domperidone] was tested, and the H1.0 immunofluorescence intensity was 109. With `CCC(C(=O)O)C1OC(C(C)C(O)C(C)C(=O)C(CC)C2OC3(C=CC(O)C4(CCC(C)(C5CCC(O)(CC)C(C)O5)O4)O3)C(C)CC2C)C(C)CC1C` (stereo not given) [Narasin] the H1.0 immunofluorescence intensity was 159 (active). Compound `Cl.Oc1ccc2c3c1OC1c4[nH]c5ccccc5c4CC4(O)C(C2)N(CC2CC2)CCC314` (stereo not given) [Naltrindole.HCl] has an H1.0 immunofluorescence intensity of 107. With `NC(=NN=Cc1ccc(-c2cccc([N+](=O)[O-])c2)o1)N[N+](=O)[O-]` [ERK Inhibitor III] the H1.0 immunofluorescence intensity was 102. For `C=C1CC2C(CCC3(C)C(=O)CCC23)C2(C)C=CC(=O)C=C12` (stereo not given) [Exemestane], the H1.0 immunofluorescence intensity was 102. With `CC12NC(Cc3ccccc31)c1ccccc12.O=C(O)C=CC(=O)O` (single isomer, unassigned; (+)) [(+)-MK-801 hydrogen maleate] the H1.0 immunofluorescence intensity was 89.3. `NC(=S)NN=Cc1coc2ccccc2c1=O.[Cl][Cu][Cl]` showed an H1.0 immunofluorescence intensity of 100. For `C/C(Nc1ccccc1)=C1\C(=O)NC(Cc2ccccc2)C1=O` (stereo not given) [(3E)-3-(1-anilinoethylidene)-5-benzyl-2,4-pyrrolidinedione], the H1.0 immunofluorescence intensity was 148 (active). For `C=CCN1CC(C(=O)N(CCCN(C)C)C(=O)NCC)CC2c3cccc4[nH]cc(c34)CC21` (stereo not given) [Cabergoline], the H1.0 immunofluorescence intensity was 102. For `CCCC[N+]1(C)C2CC(OC(=O)C(CO)c3ccccc3)CC1C1OC12.[Br-]` (stereo not given) [Scopolamine N-butylbromide], the H1.0 immunofluorescence intensity was 88.1. `CCC(C)C(=O)OC1C(O)C2C(CN3CC(C)CCC3C2(C)O)C2CC34OC5(O)C(OC(=O)C(C)(O)C(C)O)CCC3(C)C5C(OC(C)=O)C(OC(C)=O)C4C21O` (stereo not given) [Protoveratrine B] gave an H1.0 immunofluorescence intensity of 93.2. Work on `NCCc1c[nH]c2ccc(C(N)=O)cc12.O=C(O)C=CC(=O)O` [5-Carboxamidotryptamine maleate] yielded an H1.0 immunofluorescence intensity of 87.6. Compound `CC=C(C)C(=O)OC1CCC2(C)C3CCC4C5(O)CC(O)C6(O)C(CN7CC(C)CCC7C6(C)O)C5(O)CC42OC13O` (stereo not given) [Cevadine] has an H1.0 immunofluorescence intensity of 93. `Br.COc1c2c(cc3c1OCO3)CCN(C)C2` [Hydrocotarnine HBr] was tested, and the H1.0 immunofluorescence intensity was 92.6. `NC(CCP(=O)(O)O)C(=O)O` (racemic) showed an H1.0 immunofluorescence intensity of 91.1. With `CC(=CC=CC(C)C(=O)O)C1CNC(C(=O)O)C1CC(=O)O` (stereo not given) [Domoic acid] the H1.0 immunofluorescence intensity was 86.3. Compound `CCCCCCCCCCCCCCCCOCC(COP(=O)([O-])OCC[N+](C)(C)C)OC(C)=O` (stereo not drawn) [Enantio-PAF C16] has an H1.0 immunofluorescence intensity of 94. Compound `Ic1ccccc1CNC1C2CCN(CC2)C1C(c1ccccc1)c1ccccc1.O=C(O)C(=O)O` [L-703,606 oxalate] has an H1.0 immunofluorescence intensity of 128. In the case of `C[N+]1(C)C2CCC1CC(OC(=O)C(CO)c1ccccc1)C2.O=[N+]([O-])[O-]` (stereo not given) [Atropine methyl nitrate], the H1.0 immunofluorescence intensity is reported as 89.7. In the case of `CC(CCc1ccccc1)NC(C)C(O)c1ccc(O)cc1.Cl` (stereo not given) [Buphenine.HCl], the H1.0 immunofluorescence intensity is reported as 115.
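Further: TDF is a line of transformed human dermal fibroblasts of mesenchymal origin.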
